Screening results: PubChem, National Center for Advancing Translational Sciences (NCATS)
Tb PYK inh: blocks Trypanosoma brucei pyruvate kinase. TbPYK enzyme, Kinase-Glo Plus ATP luminescence, 45 min. Potency, µM (top dose mostly 76.8 µM), actives largely listed as inhibitors. hit rate 0.12% among 410,000. AID 624173; note: nearly all actives have a fitted effect of over 50% in size
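Activity of T. brucei pyruvate kinase was followed by Kinase-Glo Plus luminescence after the enzyme reacted 45 min at room temperature with 130 uM ADP (final) and substrate. Test compounds were added before ADP at multiple concentrations.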
Giardia FBPA inh: Giardia lamblia aldolase inhibition; hit rate 0.71% among 290,000; Potency, µM (highest dose often 59.6 µM), usual class: inhibitors; purified Giardia FBPA; A8B2U2; note: nearly all actives have a fitted effect of over 55% in size
Target sequence (A8B2U2 whole entry, looked up): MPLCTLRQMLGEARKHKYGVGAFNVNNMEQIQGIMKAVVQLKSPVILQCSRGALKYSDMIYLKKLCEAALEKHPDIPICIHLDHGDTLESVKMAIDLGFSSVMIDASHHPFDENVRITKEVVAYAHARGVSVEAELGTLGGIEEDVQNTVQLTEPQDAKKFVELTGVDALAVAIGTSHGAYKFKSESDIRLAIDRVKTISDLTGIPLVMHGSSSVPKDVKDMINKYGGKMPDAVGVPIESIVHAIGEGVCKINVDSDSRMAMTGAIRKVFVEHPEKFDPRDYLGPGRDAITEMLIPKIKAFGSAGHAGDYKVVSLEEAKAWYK
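40 nM FBPA preincubated 10 min at RT with compound (up to 57.5 uM final), then substrate plus GAPDH/TPI/NAD/arsenate coupling and diaphorase/resazurin added. Fluorescence read after 20 min at RT, 525/598 nm.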
FMDV antiviral: foot and mouth disease virus antiviral activity; FMDV antiviral cell-based qHTS; Potency, µM (doses to about 57.9 µM), most hits filed as inhibitors; hit rate 1.2% among 410,000; calls by dose curve; tested in HEK293T cells; note: read-out not given here; nearly all actives have a fitted effect of over 45% in size
RE007 growth inh: less growth of the S. pombe RE007 Vpr strain; hit rate 0.21% among 360,000; Potency, µM (titrated, usually from 92.2 µM), most hits filed as inhibitors; AID 651644; S. pombe RE007 Vpr strain, BacTiter-Glo ATP luminescence, 24 h; active = well fitted falling curve with a large enough effect; inconclusive = small, poorly fitted or top-dose-only effect; inactive = no such curve, though single readings can be large or run the other way; note: nearly all actives have a fitted effect of over 50% in size
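Fission yeast strain RE007, carrying one chromosomally integrated HIV-1 vpr copy, was seeded at OD 0.01 in PMG+AL medium with 23 nL pinned compound. After 24 h at 30 °C and 99% humidity, viability was read by BacTiter-Glo luminescence.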
HCMV antiviral: inhibitors of human cytomegalovirus. HFF cells, HCMV-luciferase reporter, 72 h; hits give low values. activity change, negative = inhibition, % at 57.5 µM. hit rate 4.5% among 410,000; in the data active = activity change below about -60%; inconclusive = no clear call, values can overlap the other calls; inactive = above about -39%
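Screen run at 2 compound doses on HFFs infected with reporter HCMV, MOI 1 PFU/cell. Luciferase activity from cell lysates at 72 h post infection gave inhibition relative to buffer-only and Salinomycin wells.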
Sm TGR inh: inhibitors of Schistosoma mansoni thioredoxin glutathione reductase | Q962Y6 | purified TGR, DTNB reduction, TNB absorbance 405 nm | Potency, µM (top dose mostly 114 µM), hits mostly inhibitors | hit rate 3% among 360,000; note: nearly all actives have a fitted effect of over 60% in size
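First, TGR (20 nM dispensed) and NADPH were mixed with compound. Second, a 15 min room-temperature incubation followed. Third, further NADPH and then DTNB were added to start the reaction. Finally, TNB absorbance was monitored kinetically.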
A number is an active result; . = inactive; ? = inconclusive; / = no result given; + = active, no number; ! = not confirmed by another sample; [ ] = dose if it differs, or a comment. Shown are actives, neighbours in structure and some others; about 7.7% of the full set was active somewhere. Unless noted, calls come from the whole dose curve; as a rule, active = well fitted curve in the direction sought with a large enough effect; inconclusive = small, poorly fitted or top-dose-only effect, or another doubt; inactive = no such curve, though single readings can be large; an effect the other way counts as inactive or inconclusive.

SMILES	Tb PYK inh	Giardia FBPA inh	FMDV antiviral	RE007 growth inh	HCMV antiviral	Sm TGR inh
CCC1CN(C(=O)Nc2ccc(C(=O)O)cc2)c2cc(Cl)ccc2O1 (stereo unspecified)	.	/	.	/	.	.
O=c1[nH]c(=O)n(Cc2ccco2)c(O)c1/C=N/N1CCCCCC1	.	.	.	.	.	.
COC1CC2C=C(C)C=CC=CC(=O)NC(c3ccccc3)CC=CCCC(O)CC(=O)C2=C1O (stereo unspecified)	.	/	2.51µM	?	-100.3	/
c1ccc(C(Cc2nc(-c3ccncc3)no2)c2ccccc2)cc1	.	.	?	.	-69	.
COc1ccc(NC(=S)N2CCCC(c3nc4ccc(C)cc4[nH]3)C2)c(OC)c1 (stereo unspecified)	.	.	.	.	-87	.
Cc1ccc(NS(=O)(=O)c2ccc(C(=O)N3CCN(c4ccccn4)CC3)cc2)cc1	.	.	18µM	.	?	?
Oc1c(Br)cc(/C=N/Nc2ccc(Cl)nn2)cc1Br	.	.	.	.	.	.
Cc1cc(C)n(-c2ccc(NC(=O)C3CCN(Cc4cnc(C)s4)CC3)cc2)n1	.	.	.	.	-60	.
COC(=O)[C@H]1[C@H](CO)[C@H]2Cn3c(ccc(Br)c3=O)[C@@H]1N2C(=O)NC(C)C	/	/	/	/	.	/
COc1ccc(C(=O)Nc2ccc3oc(-c4cccc(Cl)c4)cc(=O)c3c2O)cc1	.	.	.	.	-67	?
Cc1cc(C)cc(NC(=O)c2oc3ccc4c(c3c2C)C(=O)CC(C)(C)O4)c1	.	/	.	/	-105.3	.
Cc1ncc2c(c1CNS(=O)(=O)N(C)C)CCN(C(=O)c1ccc(F)cc1Cl)C2	/	/	.	/	/	/
O=C1Nc2cc(S(=O)(=O)N3CCCC3)ccc2N2CCCC12 (stereo unspecified)	.	.	.	.	.	13µM
COc1ccccc1-c1cc(C(=O)NCc2ccccc2)c2c(-c3ccc(C)cc3)[nH]nc2n1	.	/	.	/	.	.
N#Cc1cc([N+](=O)[O-])c(-n2nnc3ccccc32)c([N+](=O)[O-])c1	.	.	.	.	/	14.1µM
Cc1cccc(N=N/C(=C\O)C(=O)c2ccc(Br)cc2)c1	.	.	.	?	-77	.
CC(=O)c1ccc2c(c1)C1C=CCC1C(C(=O)O)N2 (stereo unspecified)	.	.	.	.	.	?
COc1ccccc1CNC(=O)c1ccc(CS(=O)Cc2cccc(Cl)c2)o1 (stereo unspecified)	.	/	.	.	.	22µM
CCOc1ccccc1C1C(C#N)=C(N)Oc2cc(C)n(Cc3ccccn3)c(=O)c21 (stereo unspecified)	.	?	.	.	.	35µM
Cc1nn(C(=O)c2c(F)cccc2F)c(C)c1S(=O)(=O)N1CCCCCC1	.	/	.	/	.	.
Cc1ccccc1OC(=O)c1snnc1C	.	/	.	/	.	.
CN(C)CC(=O)N[C@@H]1C=C[C@@H](CC(=O)NCCN2CCCCC2)O[C@@H]1CO	/	/	.	.	.	/
O=C(CCC(=O)N1CCOc2ccc(Cl)cc21)NCCCN1CCC(Cc2ccccc2)CC1	.	.	.	.	-75	.
CN(C)S(=O)(=O)c1ccc(Cl)c(NC(=O)CSc2nc3c(cc2C#N)C(=O)CC(C)(C)C3)c1	.	.	?	.	?	.
Cc1cccc2cc(C#N)c(NCCNC(=O)COc3ccccc3)nc12	.	16µM	.	.	.	.
SMILES	Tb PYK inh	Giardia FBPA inh	FMDV antiviral	RE007 growth inh	HCMV antiviral	Sm TGR inh
COc1ccc(CCNC(=O)c2cnn(-c3nccc(-c4ccco4)n3)c2C)cc1	/	/	.	/	/	/
CN1C(=O)/C(=C\c2ccc(N3CCCCC3)o2)C(=O)NC1=S	.	.	.	.	.	?
O=c1c2ccccc2nc(SCc2ccccc2)n1Cc1ccco1	.	.	?	.	.	28µM
CC(C)(C)c1ccc(/C([O-])=C(/C(=S)NCc2ccco2)[n+]2ccccc2)cc1	/	?	/	/	/	56.2µM
O=C(O)CCc1ccc(-c2ccccc2)n1-c1cccc(Br)c1	.	/	.	/	.	16µM
C=CCN1C(=O)/C(=C/c2ccc(Br)s2)C(=O)NC1=S	.	.	32µM	?	.	2.5µM
COc1ccc(N(C(=O)/C=C\C(=O)Nc2ccc(C)cc2)C(C(=O)NCc2ccco2)c2ccc(C)cc2)cc1 (stereo unspecified)	.	/	.	/	.	44.7µM
Cc1cccc(-c2nc(SCC(=O)Nc3ccc4c(c3)OCCO4)c(-c3ccccc3)[nH]2)c1	.	/	.	/	.	.
Cc1cccc(CNC(=O)c2cnn(-c3nccc(-c4cc(C)sc4C)n3)c2C)n1	/	/	.	/	/	/
Oc1ccc(O)c(Cc2nc3ccccc3s2)c1	.	.	.	.	?	50µM
Cc1cccc(-n2c(=O)c3c(c4cc(C)ccc4n3C)n(CC(=O)Nc3ccc(C)c(C)c3)c2=O)c1	.	/	.	/	.	.
CCC(=O)C1=C(c2ccc(F)cc2)N(C(=O)CC)n2cnnc2S1	.	/	.	/	-82	?
Cn1c(O)c(N=NC(=S)Nc2ccccc2F)c2cc(S(=O)(=O)N3CCOCC3)ccc21	.	.	?	.	-63	.
O=c1[nH]c(C2CCN(S(=O)(=O)c3ccc4c(c3)OCCO4)CC2)nc2c1nnn2Cc1c(F)cccc1Cl	.	.	.	.	-75	.
Cc1cc(/C=C2\SC(=Nc3ccccc3)NC2=O)c(C)n1-c1ccc(S(N)(=O)=O)cc1	.	.	?	.	-96	?
Cc1ccc(-n2nc3c(=O)n(CC(=O)NCc4ccco4)nc(C)c3c2C)cc1	.	/	.	/	.	.
